Binding signal data for seven sequences are collected here from PMC7862700, “An all-to-all approach to the identification of sequence-specific readers for epigenetic DNA modifications on cytosine”.

Common to all, as to test: DAPPL (digital affinity profiling via proximity ligation, sequencing); 10 mM Tris-HCl pH 7.5, 50 mM NaCl, 1 mM DTT, 4% glycerol, room temperature, 30 min; GST-TFs on glutathione beads, 16-mer random dsDNA library, 0.1% formaldehyde crosslink after washing; high values mean tight binding
Common to all, as to details: protein: recombinant; tags: N-terminal GST; dsDNA, one strand shown

One assay has as its target T1, FLI1 (Homo sapiens, UniProt Q01543 1-452).
T1 sequence: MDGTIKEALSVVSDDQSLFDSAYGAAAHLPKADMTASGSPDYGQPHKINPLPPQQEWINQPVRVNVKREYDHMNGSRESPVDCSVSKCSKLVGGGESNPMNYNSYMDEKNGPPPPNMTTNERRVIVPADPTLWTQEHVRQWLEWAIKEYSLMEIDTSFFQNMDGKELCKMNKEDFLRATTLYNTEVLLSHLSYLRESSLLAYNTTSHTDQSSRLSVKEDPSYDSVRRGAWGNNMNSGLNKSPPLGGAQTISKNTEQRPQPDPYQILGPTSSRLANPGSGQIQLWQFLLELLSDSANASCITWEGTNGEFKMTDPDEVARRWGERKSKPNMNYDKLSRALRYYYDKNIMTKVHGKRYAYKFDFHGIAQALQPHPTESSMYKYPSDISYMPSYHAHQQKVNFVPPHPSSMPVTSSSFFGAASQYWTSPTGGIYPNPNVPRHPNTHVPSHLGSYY
In short, it runs like this: (§1)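 Human transcription factors carrying a GST fusion were produced in yeast, bound to glutathione beads, tagged with DNA barcodes and pooled together with a tag-only sample. Each pool was held with 200 nmole of a random double-stranded 16-mer DNA library in Tris/NaCl/DTT/glycerol buffer for 30 min at room temperature, then washed, crosslinked in 0.1% formaldehyde, proximity-ligated with BsaI/T4 ligase (1 h, 37 °C), PCR-amplified and sequenced on an Illumina NextSeq500. Binding signal is the read frequency of each hexamer for a given factor divided by its frequency in the tag-only sample.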

The next assay concerns the target T2, ELK1 (Homo sapiens, UniProt P19419 1-428).
T2 sequence: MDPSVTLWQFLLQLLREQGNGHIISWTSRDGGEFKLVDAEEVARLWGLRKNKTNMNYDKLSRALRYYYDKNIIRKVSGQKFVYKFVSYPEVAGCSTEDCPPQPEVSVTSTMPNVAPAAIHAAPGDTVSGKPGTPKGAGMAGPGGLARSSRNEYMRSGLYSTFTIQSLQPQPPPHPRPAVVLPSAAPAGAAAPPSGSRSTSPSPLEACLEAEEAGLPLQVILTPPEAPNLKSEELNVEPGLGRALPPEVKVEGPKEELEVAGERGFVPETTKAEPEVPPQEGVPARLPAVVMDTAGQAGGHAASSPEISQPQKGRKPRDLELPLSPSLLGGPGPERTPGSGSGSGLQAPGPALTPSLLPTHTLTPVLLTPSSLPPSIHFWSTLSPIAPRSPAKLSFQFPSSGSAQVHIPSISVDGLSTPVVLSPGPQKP
Summed up:
as §1

In another assay the target is T3, GABPA (Homo sapiens, UniProt Q06546 1-454).
T3 sequence: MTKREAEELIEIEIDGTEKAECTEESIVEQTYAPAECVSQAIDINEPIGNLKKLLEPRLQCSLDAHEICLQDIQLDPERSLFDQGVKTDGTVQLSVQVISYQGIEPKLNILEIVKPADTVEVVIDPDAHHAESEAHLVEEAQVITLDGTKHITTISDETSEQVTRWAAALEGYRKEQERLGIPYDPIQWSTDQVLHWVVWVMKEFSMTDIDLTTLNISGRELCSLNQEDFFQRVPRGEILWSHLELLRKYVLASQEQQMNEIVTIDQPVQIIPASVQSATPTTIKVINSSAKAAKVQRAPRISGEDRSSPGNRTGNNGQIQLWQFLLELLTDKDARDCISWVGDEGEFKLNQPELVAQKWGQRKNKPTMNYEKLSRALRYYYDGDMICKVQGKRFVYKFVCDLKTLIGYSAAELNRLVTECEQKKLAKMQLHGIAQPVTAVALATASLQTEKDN
In short, it runs like this:
as §1

For the next assay, the target named is T4, ERG (Homo sapiens, UniProt P11308 1-479).
T4 sequence: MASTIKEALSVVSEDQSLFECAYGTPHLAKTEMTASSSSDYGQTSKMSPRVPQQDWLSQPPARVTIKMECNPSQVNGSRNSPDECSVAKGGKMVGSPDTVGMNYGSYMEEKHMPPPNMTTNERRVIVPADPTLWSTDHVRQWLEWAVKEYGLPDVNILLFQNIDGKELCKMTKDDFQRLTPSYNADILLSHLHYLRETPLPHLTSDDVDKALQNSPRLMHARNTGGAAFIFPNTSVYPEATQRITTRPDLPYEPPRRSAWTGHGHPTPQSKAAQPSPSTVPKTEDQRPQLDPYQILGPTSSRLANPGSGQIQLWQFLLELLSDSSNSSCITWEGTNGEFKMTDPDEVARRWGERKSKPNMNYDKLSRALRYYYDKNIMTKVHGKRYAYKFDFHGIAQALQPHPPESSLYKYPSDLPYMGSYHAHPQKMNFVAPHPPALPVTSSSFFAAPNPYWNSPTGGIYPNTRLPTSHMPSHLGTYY
In short, it runs like this: as §1

A further assay has as its target ELF1 (Homo sapiens, UniProt P32519 1-619). In short, it runs like this: as §1
A further assay concerns the target T5, EHF (Homo sapiens, UniProt Q9NZC4 1-300).
T5 sequence: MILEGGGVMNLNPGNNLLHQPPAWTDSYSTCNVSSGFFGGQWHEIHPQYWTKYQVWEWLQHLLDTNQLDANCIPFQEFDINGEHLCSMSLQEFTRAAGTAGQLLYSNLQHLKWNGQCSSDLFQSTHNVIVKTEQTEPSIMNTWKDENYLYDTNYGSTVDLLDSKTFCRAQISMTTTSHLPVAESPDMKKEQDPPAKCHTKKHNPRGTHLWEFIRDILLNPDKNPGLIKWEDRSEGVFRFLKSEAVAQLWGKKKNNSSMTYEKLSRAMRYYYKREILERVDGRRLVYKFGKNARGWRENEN
Summed up:
as §1

The target of the next assay is SPI1 (Homo sapiens, UniProt P17947 1-270). In short, it runs like this: as §1
The next assay addresses SPIB (Homo sapiens, UniProt Q01892 1-262). In short, it runs like this:
as §1

For another assay, the target named is T6, ELK3 (Homo sapiens, UniProt P41970 1-407).
T6 sequence: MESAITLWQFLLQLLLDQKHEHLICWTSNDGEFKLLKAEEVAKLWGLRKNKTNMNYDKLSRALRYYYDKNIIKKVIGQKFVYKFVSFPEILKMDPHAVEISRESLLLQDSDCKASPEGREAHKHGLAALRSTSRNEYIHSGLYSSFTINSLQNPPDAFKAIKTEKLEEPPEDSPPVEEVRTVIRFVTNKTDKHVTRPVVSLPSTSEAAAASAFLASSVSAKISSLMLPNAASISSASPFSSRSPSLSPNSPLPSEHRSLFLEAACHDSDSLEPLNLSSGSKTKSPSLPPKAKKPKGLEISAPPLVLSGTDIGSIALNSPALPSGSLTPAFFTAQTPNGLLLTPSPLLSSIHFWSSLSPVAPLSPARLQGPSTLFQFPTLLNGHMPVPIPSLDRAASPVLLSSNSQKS
Summed up: as §1

Sequence of ELF1 (P32519 whole entry): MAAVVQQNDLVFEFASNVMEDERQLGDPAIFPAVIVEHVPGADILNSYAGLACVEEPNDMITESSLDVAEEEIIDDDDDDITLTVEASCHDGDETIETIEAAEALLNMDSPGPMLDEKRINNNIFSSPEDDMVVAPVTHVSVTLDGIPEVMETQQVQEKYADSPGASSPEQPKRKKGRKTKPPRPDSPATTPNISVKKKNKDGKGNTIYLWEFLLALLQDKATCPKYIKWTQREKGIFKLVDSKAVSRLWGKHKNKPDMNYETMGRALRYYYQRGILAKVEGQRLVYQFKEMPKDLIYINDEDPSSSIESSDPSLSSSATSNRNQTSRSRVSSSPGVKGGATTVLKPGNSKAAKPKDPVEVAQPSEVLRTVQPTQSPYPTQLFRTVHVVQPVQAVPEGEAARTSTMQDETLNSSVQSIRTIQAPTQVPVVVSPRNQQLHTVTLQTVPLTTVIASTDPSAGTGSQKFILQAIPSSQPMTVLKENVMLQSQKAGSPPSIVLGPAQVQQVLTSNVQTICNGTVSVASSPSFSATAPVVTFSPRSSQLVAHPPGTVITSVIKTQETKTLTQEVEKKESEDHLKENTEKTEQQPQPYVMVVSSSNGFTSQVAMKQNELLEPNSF
Sequence of SPIB (Q01892 whole entry): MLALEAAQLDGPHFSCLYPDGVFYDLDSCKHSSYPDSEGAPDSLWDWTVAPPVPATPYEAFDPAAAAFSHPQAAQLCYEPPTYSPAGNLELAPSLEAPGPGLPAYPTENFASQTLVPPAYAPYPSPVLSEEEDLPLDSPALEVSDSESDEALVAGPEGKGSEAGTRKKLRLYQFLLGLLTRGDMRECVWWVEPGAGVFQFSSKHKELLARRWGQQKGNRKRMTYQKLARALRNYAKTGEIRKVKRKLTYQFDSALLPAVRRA

For TTAGGG, the binding signal in the assay with FLI1 is 1.03 fold enrichment (6-mer frequency, TF over GST control); with ELK1 it was 1.14 fold enrichment (6-mer frequency, TF over GST control); with GABPA, 1.13 fold enrichment (6-mer frequency, TF over GST control); in the assay with ERG, 1.15 fold enrichment (6-mer frequency, TF over GST control); with ELF1, 1.11 fold enrichment (6-mer frequency, TF over GST control); in the assay with EHF, 1.13 fold enrichment (6-mer frequency, TF over GST control). The binding signal in the assay with SPI1 was 1.25 fold enrichment (6-mer frequency, TF over GST control); in the assay with SPIB it was 1.17 fold enrichment (6-mer frequency, TF over GST control); in the assay with ELK3 it was 1.07 fold enrichment (6-mer frequency, TF over GST control).

For GGCTCA, the binding signal was 1.22 fold enrichment (6-mer frequency, TF over GST control) with FLI1; 1.38 fold enrichment (6-mer frequency, TF over GST control) with ELK1; 1.32 fold enrichment (6-mer frequency, TF over GST control) in the assay with GABPA; 1.33 fold enrichment (6-mer frequency, TF over GST control) with ERG; 1.34 fold enrichment (6-mer frequency, TF over GST control) with ELF1; 1.23 fold enrichment (6-mer frequency, TF over GST control) with EHF. In addition, the binding signal with SPI1 is 1.24 fold enrichment (6-mer frequency, TF over GST control); with SPIB, 1.24 fold enrichment (6-mer frequency, TF over GST control); with ELK3, 1.23 fold enrichment (6-mer frequency, TF over GST control).

Consider AAAAAT, for which the binding signal in the assay with FLI1 was 1.28 fold enrichment (6-mer frequency, TF over GST control); in the assay with ELK1 it was 1.24 fold enrichment (6-mer frequency, TF over GST control); with GABPA, 1.31 fold enrichment (6-mer frequency, TF over GST control); in the assay with ERG, 1.26 fold enrichment (6-mer frequency, TF over GST control); with ELF1 it was 1.31 fold enrichment (6-mer frequency, TF over GST control); in the assay with EHF, 1.37 fold enrichment (6-mer frequency, TF over GST control). Besides, the binding signal with SPI1 was 1.29 fold enrichment (6-mer frequency, TF over GST control); with SPIB, 1.43 fold enrichment (6-mer frequency, TF over GST control); with ELK3, 1.39 fold enrichment (6-mer frequency, TF over GST control).

In the case of ATCAAC, the binding signal with FLI1 was 1.12 fold enrichment (6-mer frequency, TF over GST control); with ELK1, 1.19 fold enrichment (6-mer frequency, TF over GST control); with GABPA, 1.19 fold enrichment (6-mer frequency, TF over GST control); in the assay with ERG it was 1.07 fold enrichment (6-mer frequency, TF over GST control); with ELF1, 1.13 fold enrichment (6-mer frequency, TF over GST control); with EHF, 1.12 fold enrichment (6-mer frequency, TF over GST control). The binding signal is 1.08 fold enrichment (6-mer frequency, TF over GST control) with SPI1; 1.1 fold enrichment (6-mer frequency, TF over GST control) in the assay with SPIB; 1.21 fold enrichment (6-mer frequency, TF over GST control) with ELK3.

For the sequence ACTATG, the binding signal with FLI1 was 1.23 fold enrichment (6-mer frequency, TF over GST control); with ELK1, 1.28 fold enrichment (6-mer frequency, TF over GST control); in the assay with GABPA, 1.37 fold enrichment (6-mer frequency, TF over GST control); with ERG, 1.19 fold enrichment (6-mer frequency, TF over GST control); with ELF1, 1.21 fold enrichment (6-mer frequency, TF over GST control); in the assay with EHF, 1.25 fold enrichment (6-mer frequency, TF over GST control). In addition, the binding signal with SPI1 was 1.14 fold enrichment (6-mer frequency, TF over GST control); in the assay with SPIB, 1.31 fold enrichment (6-mer frequency, TF over GST control); with ELK3, 1.2 fold enrichment (6-mer frequency, TF over GST control).

For the sequence TCCACA, the binding signal with FLI1 was 1.3 fold enrichment (6-mer frequency, TF over GST control); with ELK1 it was 1.27 fold enrichment (6-mer frequency, TF over GST control); with GABPA it was 1.26 fold enrichment (6-mer frequency, TF over GST control); in the assay with ERG it was 1.19 fold enrichment (6-mer frequency, TF over GST control); with ELF1, 1.23 fold enrichment (6-mer frequency, TF over GST control); in the assay with EHF, 1.25 fold enrichment (6-mer frequency, TF over GST control). The binding signal was 1.28 fold enrichment (6-mer frequency, TF over GST control) in the assay with SPI1; 1.14 fold enrichment (6-mer frequency, TF over GST control) in the assay with SPIB; 1.35 fold enrichment (6-mer frequency, TF over GST control) with ELK3.

With TGCTTT, the binding signal was 1.13 fold enrichment (6-mer frequency, TF over GST control) in the assay with FLI1; 1.12 fold enrichment (6-mer frequency, TF over GST control) with ELK1; 1.12 fold enrichment (6-mer frequency, TF over GST control) in the assay with GABPA; 1.02 fold enrichment (6-mer frequency, TF over GST control) with ERG; 1.1 fold enrichment (6-mer frequency, TF over GST control) with ELF1; 1.04 fold enrichment (6-mer frequency, TF over GST control) with EHF. Besides, the binding signal with SPI1 is 1.14 fold enrichment (6-mer frequency, TF over GST control); with SPIB, 1.08 fold enrichment (6-mer frequency, TF over GST control); in the assay with ELK3 it was 1.1 fold enrichment (6-mer frequency, TF over GST control).
